Results filed as inconclusive are left out. Entries that show only a call come without a potency. The source made the active and inactive calls. Calls follow the shape of the dose curve; as a rule, active = well fitted curve in the direction sought with a large enough effect; inconclusive = small, poorly fitted or top-dose-only effect, or another doubt; inactive = no such curve, though single readings can be large; an effect the other way counts as inactive or inconclusive.
How the values were obtained:
[1] = biological target: Aldehyde dehydrogenase, mitochondrial (Homo sapiens) (UniProt P05091); assay: qHTS for Inhibitors of the Aldehyde Dehydrogenase Family (ALDH2) Primary screen (AID 2061308); details: ALDH2 enzyme inhibition qHTS, 1536-well; series mostly up to 56 µM; also: nearly all actives have a fitted effect of over 55% in size
[2] = biological target: Retinaldehyde dehydrogenase 3 (Homo sapiens) (UniProt P47895); assay: qHTS for Inhibitors of the Aldehyde Dehydrogenase Family (ALDH1A3) Primary screen (AID 2061315); details: ALDH inhibition qHTS; series mostly up to 56 µM

SMILES	Potency [1]	Potency [2]
N#Cc1c(-c2ccco2)no[n+]1[O-]	inactive	inactive
COCCNc1cc2c(cc1[S+](=O)([O-])Nc1ccc(C)c(C)c1)CCC(=O)N2	inactive	inactive
COC(=O)c1ccc2c(c1)/C(=C/c1cc(Br)c(O)c(Br)c1)C(=O)N2	inactive	inactive
O=C(OCC#CCSc1nnc(-c2ccccc2F)o1)c1ccc(F)cc1	inactive	inactive
COC(=O)c1ccccc1S(=O)(=O)Nc1ccc(OC)cc1	inactive	inactive
C=C(C)C(=O)OC1C(OC(C)=O)/C(C=O)=C\CC/C(CO)=C/C2OC(=O)C(=C)C21 (stereo not given)	inactive	inactive
CN1C(=O)NC(c2ccccc2Cl)C2=C1CCCC2=O (stereo not given)	inactive	inactive
Cc1ccc(-c2cc(C(=O)Nc3ccc(Cl)cc3)c3ccccc3n2)cc1C	inactive	inactive
O=C(OCC#CCSc1nnc(-c2cccc3ccccc23)o1)c1ccc(F)nc1	inactive	inactive
Cc1cc(C)nc(NC(=S)N2CCN(S(=O)(=O)c3cccc(C(F)(F)F)c3)CC2)c1	inactive	inactive
O=C1c2ccccc2C(=O)N1Cc1ccccn1	inactive	inactive
NC(=O)c1cnc(N[C@@H]2CCCC[C@H]2N)nc1Nc1cccc(-n2nccn2)c1	inactive	inactive
COc1ccc(NC(=O)C(OC(=O)CNC(=O)c2ccccc2)c2ccccc2)cc1F (stereo not given)	inactive	inactive
COc1cccc(C2C(C#N)=C(NC(=O)CCc3ccccc3)Oc3ccc4ccccc4c32)c1 (stereo not given)	inactive	inactive
Cc1cc(C)n2ncc(C(=O)Nc3ccncc3)c2n1	inactive	inactive
Cc1ccc(S(=O)(=O)Nc2cnccc2C(=O)Nc2nc(-c3cc4ccccc4o3)cs2)cc1	inactive	inactive
N#Cc1ccccc1Nc1ncc(-c2cccc3ccccc23)o1	inactive	inactive
CC1=C(C(=O)N(C)C)C(c2ccccc2Br)N=C(Nc2nc3ccccc3o2)N1 (stereo not given)	inactive	inactive
O=C(OCC#CCSc1nnc(-c2cccc3ccccc23)o1)c1ccc(F)cc1	inactive	inactive
Cc1ccc(N[S+](=O)([O-])c2cc3c(cc2Cl)CCC(=O)N3)cc1Br	inactive	inactive

SMILES	Potency [1]	Potency [2]
COc1cccc(C2c3c(ncn(-c4ccc(C(C)(C)C)cc4)c3=N)Oc3ccc4ccccc4c32)c1 (stereo not given)	inactive	inactive
N#CN1CCC(NC(=O)c2ccc(C(F)(F)F)cc2)CC1	inactive	inactive
O=C(c1ccc(F)c(F)c1Nc1ccc(I)cc1F)N1CC(O)(C2CCCCN2)C1 (stereo not given)	inactive	inactive
O=C1CCCC2=C1C(c1cnccc1C(F)(F)F)N=C(Nc1nc3ccccc3o1)N2 (stereo not given)	inactive	inactive
COc1c(NS(=O)(=O)c2ccc(C)cc2)cccc1C(=O)Nc1nc(-c2ccccc2)cs1	inactive	inactive
COc1cc(OC)cc(C2=Nn3c(nnc3-c3ccccc3O)SC2)c1	inactive	inactive
COc1cc(Nc2nc(-c3ccncc3)nc3ccccc23)ccc1F	inactive	inactive
COc1ccc(C2Nc3ccccc3C(=O)N2Cc2cccs2)cc1COc1c(C)cccc1C (stereo not given)	inactive	inactive
OC[C@H]1O[C@@H](O[C@H]2[C@H](OCCc3ccccc3)O[C@H](CO)[C@@H](O)[C@@H]2O)[C@H](O)[C@@H](O)[C@@H]1O	inactive	inactive
O=C(NC1CCCc2c1cnn2-c1ccc(F)cc1F)C1CCCCN1 (stereo not given)	inactive	inactive
N#Cc1ccccc1-c1csc(N2CCC(C(N)=O)CC2)n1	inactive	inactive
COc1cc(NC(=O)c2cnn3c(C)cc(C)nc23)cc(OC)c1OC	inactive	inactive
Fc1ccccc1-c1ccc(Nc2nc(-c3ccncc3)nc3ccccc23)cc1F	inactive	inactive
Cc1ccc(-c2cc(C(=O)NC3CCCCC3)c3ccccc3n2)cc1C	inactive	inactive
O=C(c1ccc2c(c1)ncn2-c1ccc(C(F)(F)F)cc1)N1CCCCC1	inactive	inactive
COc1cc(NC(=O)C(OC(=O)CNC(=O)c2ccccc2)c2ccccc2)cc(C(F)(F)F)c1 (stereo not given)	inactive	inactive
C=C1C(=O)OC2CC3(C)C(O)C(=O)C=C(C)C3CC12 (stereo not given)	inactive	inactive
O=C1CCCC2=C1C1(CCCCC1)N=C(Nc1nc3ccccc3o1)N2	inactive	inactive
CC(=O)Nc1ccc(S(=O)(=O)Nc2ccc(C)c(C)c2)cc1	inactive	inactive
O=C(O)c1ccc(CSc2nnc(-c3ccc([S+](=O)([O-])N4CCCC4)cc3)n2-c2ccccc2)cc1	inactive	inactive

Source: PubChem BioAssay (NCATS)
